PubChem BioAssay
Activity calls are given as the source filed them.

Assays:
[1] = tested on: Plasmodium falciparum Sir2 (PF13_0152, Sir2A); experiment: Plasmodium falciparum Sir2A binding compounds – biochemical, small-molecule microarray, 635 nm fluorescence, primary screen (AID 1098); details: fluorescence 635 nm, higher = more signal;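 further: score merges spot fluorescence intensity with its signal-to-noise ratio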
[2] = probe aDKK1 binding to arrayed compounds – biochemical, biotinylated probe, 635/667 nm fluorescence, primary screen (AID 1099); details: small-molecule microarray, higher = more signal;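 further: score merges 667nm spot fluorescence with signal to noise across triplicate slides; reference of the scale not given here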
[3] = probe aCHRDL2 binding to arrayed compounds – biochemical, biotinylated probe, 635/667 nm fluorescence, primary screen (AID 1100); details: small-molecule microarray, higher = more signal
[4] = change in splice reporter luminescence, either direction, cell-based, HEK293, spliceosome inhibition project, primary screen (AID 1101); details: HEK293 splicing luciferase reporter, 24 h, higher = more signal, called active from +8 up or from −8 down;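 further: HEK293 cells carrying a splicing-competent luciferase reporter gene; test concentration not given here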
[5] = biological target: Fibroblast growth factor 10 (Homo sapiens) (UniProt O15520); experiment: compounds binding fibroblast growth factor 10 – biochemical, small-molecule microarray, 635 nm fluorescence, primary screen (AID 1102); details: FGF10 binding, fluorescence 635 nm, higher = more signal
[6] = tested on: glycogen synthase kinase-3 (GSK3A per assay name; protocol says GSK3B); experiment: compounds binding glycogen synthase kinase-3 – biochemical, small-molecule microarray, 635 nm fluorescence, GSK3A, primary screen (AID 1103); details: fluorescence 635 nm, higher = more signal; further: the record names both GSK3A and GSK3B
[7] = biological target: Epidermal growth factor receptor (Homo sapiens) (UniProt P00533); experiment: compounds binding epidermal growth factor receptor – biochemical, small-molecule microarray, 635 nm fluorescence, primary screen (AID 1104); details: EGFR binding, higher = more signal;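 further: score merges 667 nm emission intensity with spot signal to noise over triplicate slides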
[8] = biological target: Follistatin-related protein 3 (Homo sapiens) (UniProt O95633); experiment: compounds binding follistatin-related protein 3 – biochemical, small-molecule microarray, 635 nm fluorescence, primary screen (AID 1105); details: FSTL3 binding, higher = more signal;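 further: score merges emission near 667 nm and signal to noise per printed spot across three slides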
[9] = biological target: Dickkopf-related protein 1 (Homo sapiens) (UniProt O94907); experiment: small molecules binding DKK1 protein – biochemical, small-molecule microarray, 635 nm fluorescence scan, primary screen (AID 1106); details: higher = more signal;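 further: score merges emission near 667 nm with signal to noise over three replicate slides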
[10] = tested on: Inhibin beta A chain (activin A); experiment: small molecules binding activin A – biochemical, small-molecule microarray, 635 nm fluorescence scan, primary screen (AID 1107); details: INHBA, higher = more signal;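 further: mouse activin A protein probed at 4.33 µg/mL on printed slides; score merges bound-protein fluorescence near 667 nm with spot signal-to-noise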

Sequence of Follistatin-related protein 3 (Homo sapiens) (O95633 whole entry, looked up): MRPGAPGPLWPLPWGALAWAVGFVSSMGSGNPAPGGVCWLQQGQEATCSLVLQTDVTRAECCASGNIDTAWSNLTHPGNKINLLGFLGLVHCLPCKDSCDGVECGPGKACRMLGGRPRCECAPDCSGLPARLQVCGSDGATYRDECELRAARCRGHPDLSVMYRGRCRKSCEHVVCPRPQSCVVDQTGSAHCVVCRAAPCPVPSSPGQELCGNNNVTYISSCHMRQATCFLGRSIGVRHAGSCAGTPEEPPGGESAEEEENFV
Sequence of Epidermal growth factor receptor (Homo sapiens) (P00533 whole entry, looked up): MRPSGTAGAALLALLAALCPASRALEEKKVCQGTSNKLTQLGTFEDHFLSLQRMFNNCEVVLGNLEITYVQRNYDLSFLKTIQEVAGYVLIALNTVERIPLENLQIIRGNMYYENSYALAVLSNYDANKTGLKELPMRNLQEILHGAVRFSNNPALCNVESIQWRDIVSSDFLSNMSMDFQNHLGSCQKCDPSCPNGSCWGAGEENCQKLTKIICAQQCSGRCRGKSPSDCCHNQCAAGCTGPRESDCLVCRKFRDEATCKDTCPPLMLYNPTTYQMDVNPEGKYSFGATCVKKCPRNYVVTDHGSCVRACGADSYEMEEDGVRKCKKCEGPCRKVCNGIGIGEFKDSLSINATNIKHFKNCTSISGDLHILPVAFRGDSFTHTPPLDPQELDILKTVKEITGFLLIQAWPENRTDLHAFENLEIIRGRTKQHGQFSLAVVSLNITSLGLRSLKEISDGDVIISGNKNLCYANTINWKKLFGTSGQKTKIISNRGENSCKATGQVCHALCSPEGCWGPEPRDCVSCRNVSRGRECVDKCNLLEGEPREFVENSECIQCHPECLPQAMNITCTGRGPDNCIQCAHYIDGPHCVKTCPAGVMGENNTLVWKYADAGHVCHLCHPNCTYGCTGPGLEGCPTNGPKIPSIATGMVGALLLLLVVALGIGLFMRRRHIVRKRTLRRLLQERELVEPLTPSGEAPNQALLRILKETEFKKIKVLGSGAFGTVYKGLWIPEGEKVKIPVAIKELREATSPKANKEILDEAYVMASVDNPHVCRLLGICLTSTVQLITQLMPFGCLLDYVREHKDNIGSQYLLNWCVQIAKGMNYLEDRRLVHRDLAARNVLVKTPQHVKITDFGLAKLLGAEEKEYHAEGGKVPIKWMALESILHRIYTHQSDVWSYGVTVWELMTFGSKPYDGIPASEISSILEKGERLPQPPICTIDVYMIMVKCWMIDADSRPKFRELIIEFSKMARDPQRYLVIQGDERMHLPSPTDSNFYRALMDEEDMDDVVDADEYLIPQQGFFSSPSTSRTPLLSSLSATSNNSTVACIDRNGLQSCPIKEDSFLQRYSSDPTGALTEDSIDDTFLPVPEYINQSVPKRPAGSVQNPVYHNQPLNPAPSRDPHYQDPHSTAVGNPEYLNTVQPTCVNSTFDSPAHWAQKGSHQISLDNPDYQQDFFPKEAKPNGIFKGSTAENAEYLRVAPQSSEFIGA
Sequence of Dickkopf-related protein 1 (Homo sapiens) (O94907 whole entry, looked up): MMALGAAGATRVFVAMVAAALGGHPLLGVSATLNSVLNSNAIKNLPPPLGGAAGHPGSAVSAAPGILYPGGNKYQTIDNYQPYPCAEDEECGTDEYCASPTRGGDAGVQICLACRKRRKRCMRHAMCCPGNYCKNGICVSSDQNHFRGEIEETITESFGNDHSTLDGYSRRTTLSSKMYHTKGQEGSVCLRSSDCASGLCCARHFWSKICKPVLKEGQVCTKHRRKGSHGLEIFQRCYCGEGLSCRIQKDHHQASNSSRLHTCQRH
Sequence of Fibroblast growth factor 10 (Homo sapiens) (O15520 whole entry, looked up): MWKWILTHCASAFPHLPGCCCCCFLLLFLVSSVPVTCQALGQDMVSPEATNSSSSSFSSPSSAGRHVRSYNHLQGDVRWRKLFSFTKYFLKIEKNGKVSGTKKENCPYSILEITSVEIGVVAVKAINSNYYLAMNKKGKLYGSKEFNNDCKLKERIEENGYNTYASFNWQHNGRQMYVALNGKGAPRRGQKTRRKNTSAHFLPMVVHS

Compound | composite z-score [1] | composite z-score [2] | composite z-score [3] | z-score [4] | composite z-score [5] | composite z-score [6] | composite z-score [7] | composite z-score [8] | composite z-score [9] | composite z-score [10]
COc1ccc(COC(=O)NN=C2C[C@@H](O)[C@@H](O)[C@@H]3[C@@H]4C(=O)N(Cc5ccc6c(c5)OCO6)C(=O)[C@@H]4CC[C@@H]23)cc1 | -0.454 | 0.911 | 1.39 | -1.36 (inactive) | -0.0715 | -0.52 | -0.451 | -0.226 | -0.539 | 0.556
CO[C@@H]1COC(=O)CCC[C@@H](C)[C@H](OC)COC(=O)[C@H](Cc2ccccc2)NC(=O)CC=C[C@H]1C | 0.637 | -0.485 | -0.497 | -0.491 (inactive) | -0.974 | -0.999 | 0.231 | 0.507 | 0.915 | 1.6
CN(C)CCCNC(=O)[C@@H]1c2ccccc2C(=O)N(Cc2cc(F)cc(C(F)(F)F)c2)[C@H]1c1ccc(CO)cc1 | 1.75 | -0.132 | 0.17 | -1 (inactive) | 0.159 | 0.922 | 0.368 | -1.1 | 0.0959 | -0.217
CCOC(=O)NN=C1C[C@@H](O)[C@@H](O)[C@@H]2[C@@H]3C(=O)N(C4CCCCC4)C(=O)[C@@H]3CC[C@@H]12 | 0.104 | -0.192 | -0.499 | 1.06 (inactive) | 0.534 | 0.132 | 0.34 | 0.297 | 0.476 | 0.212
COCCOC(=O)N1C(=O)[C@@]2(c3cc(C#CC4(O)CCCCCC4)ccc31)[C@H](c1ccc(OCCO)cc1)N1[C@H](c3ccccc3)[C@H](c3ccccc3)OC(=O)[C@H]1[C@@H]2C(=O)NC[C@H](O)c1ccccc1 | 0.933 | 0.0678 | 0.389 | -0.268 (inactive) | 1.18 | 1.29 | 0.258 | 0.432 | 0.208 | 0.527
CCN(CC)c1ccc(N2CC=CC34O[C@@H]5/C=C\CCC(C)OC(=O)C5[C@H]3C(=O)N(CCCO)[C@@H]4C2=O)cc1 (stereo not given in full) | 1.44 | -0.137 | 0.325 | 0.122 (inactive) | -0.221 | -0.615 | -1.02 | -0.777 | -0.492 | 1.01
CCOC(=O)[C@H](Cc1ccccc1)NC(=O)CCC1CC(OC(=O)NCc2ccc3c(c2)OCO3)CC2(CCCC(COC(=O)NCC(c3ccccc3)c3ccccc3)O2)O1 (stereo not given in full) | 1.06 | -0.0362 | -0.481 | -1.45 (inactive) | 0.525 | 1.23 | 0.251 | 0.929 | 0.377 | -0.0374
CCCCCN1CC=CC23O[C@@H]4C=CCOC(=O)[C@@H]4[C@H]2C(=O)N(C(CO)C(C)C)[C@@H]3C1=O (stereo not given in full) | 0.745 | -0.183 | 0.0134 | 0.253 (inactive) | -0.512 | -0.786 | -1.07 | -0.472 | -0.426 | 0.712
CN1C(=O)C2C=CC(C(O)C(c3ccccc3)c3ccccc3)N(NC(=O)OC(C)(C)C)C2C1=O (stereo not given) | 1.46 | 1.21 | 1.22 | 1.71 (inactive) | 1.03 | 1.12 | 0.341 | 1.24 | 0.452 | -0.109
CC(CCN1CCc2nc(-c3ccccc3)c(-c3ccccc3)cc2C1)=NO[C@@H](C)c1cn([C@H](CO)Cc2ccccc2)nn1 | 0.0154 | -0.336 | 0.119 | -1.26 (inactive) | -0.105 | -0.335 | 0.209 | 0.176 | 0.175 | 1.13
CCOC(=O)CCN1C(=O)[C@H]2[C@H]3[C@H](O)[C@H](O)CC(=NOC[C@@H](O)COCc4ccco4)[C@@H]3CC[C@H]2C1=O | 0.0645 | 0.587 | 0.437 | 0.395 (inactive) | -0.133 | -0.412 | -0.0138 | -0.295 | -0.144 | 0.383
CO[C@@H]1COC(=O)CC=C[C@@H](C)[C@@H]2C=C[C@@H](O)[C@@H](COC(=O)CC=C[C@H]1C)O2 | 0.661 | -0.325 | -1.08 | -0.953 (inactive) | 0.954 | 0.524 | 0.935 | 1.48 | 0.804 | 1.12
COCCOC(=O)N1C(=O)[C@@]2(c3cc(C#CCNC(N)=O)ccc31)[C@H](c1ccc(O)cc1)N1[C@H](c3ccccc3)[C@H](c3ccccc3)OC(=O)[C@H]1[C@@H]2C(=O)N1CCCCCCC1 | 1.08 | 0.614 | 0.356 | -0.364 (inactive) | 1.25 | 0.43 | 0.611 | 1.38 | 0.969 | 0.85
O=C(NN=C1C[C@@H](O)[C@@H](O)[C@@H]2[C@@H]3C(=O)N(c4cccc(Oc5ccccc5)c4)C(=O)[C@@H]3CC[C@@H]12)OCc1ccccc1 | 0.0165 | 0.182 | 0.548 | 0.538 (inactive) | 0.353 | -0.54 | 0.152 | -0.112 | 0.155 | 0.229
